From PubChem BioAssay AID485313 (National Center for Advancing Translational Sciences (NCATS), 2010) come the findings set out here.

The whole screen tested about 320,000 compounds, of which about 7,600 (2.4%) were called active. Another 3% or so got no clear call; they are omitted. Shown is part of a subset that was picked to be rich in actives. Values without a mark were called inactive. The call rests on the fitted dose curve; in most records, active means well fitted activation curve with a large enough effect; inconclusive means small, poorly fitted or top-dose-only effect; inactive means no such curve, though single readings can be large or run the other way.
Potency means the concentration at half of the fitted maximal effect.

The assay can be described thus: qHTS Assay for NPC1 Promoter Activators. Further: nearly all actives have a fitted effect of over 60% in size.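 On activation: reporter is driven by a mutant NPC1 promoter; % of control where 0% means no effect.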 The note with it: Huh7 NPC1 promoter luciferase reporter, 24 h; series mostly up to 9.22 µM; activation: at the top concentration. The method, boiled down:
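Stably transfected Huh7 (NPC1 promoter→luciferase), 1500 cells/well in Opti-MEM + 10% FBS, 2 h settle, then compound 24 h at 37 °C. Luminescence after 10 min with Amplite reagent.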
Regarding `O=C(Cn1cnc2c(cnn2-c2ccccc2)c1=O)NCc1ccccc1`, the “activation” value was 0.0668%.

As to `COC(=O)c1cc(NC(=O)C2C3C=CC(C3)C2C(=O)O)cc(C(=O)OC)c1` (stereo unspecified), the “activation” value was -0.988%.

In the case of `Cc1cnc(NC(=O)C2CCCC2)s1`, the “activation” value was 11.4%.

`CCOc1ccc(NC(=O)CN(C)C(=O)Cn2c(=O)cnc3ccccc32)cc1OCC`: the “activation” value is -0.76%.

Regarding `COc1ccc(C(=O)Nc2ccc(N3CCC(C)CC3)cc2)cc1Br`, the “activation” value was -3.95%.

With `CC(C)Oc1ccc(C(=O)NCC(=O)Nc2ccc3c(c2)CCC3)cc1`, the “activation” value is -1.93%.

For the compound `O=C1CC[C@H](O)CCN1[C@H](CSc1ccc(Br)cc1)Cc1ccccc1`, the “activation” value is -5.67%.

For the compound `COCCn1c(C)cc(C(=O)COC(=O)CNC(=O)c2ccco2)c1C`, the “activation” value is -2.34%.

For the compound `CCCCNC(=O)Cn1nc(C)c(S(=O)(=O)N2CCOCC2)c1C`, the “activation” value is -10.9%.

Regarding `CCOc1ccc(/C=N/Nc2nncc(-c3ccccc3)n2)cc1OC`, the “activation” value was 0.357%.

Take `O=C(Nc1ccccc1N1CCCCC1)c1ccc2nccnc2c1`: the “activation” value was -2.42%.

Consider `CC(C)(Oc1ccc(Cl)cc1)C(=O)OCC(=O)NCCc1ccc(S(N)(=O)=O)cc1`, for which the “activation” value is -3.7%.

On to `N/C(=N\OC(=O)c1ccc([N+](=O)[O-])cc1)c1ccccn1`, for which the Potency is 355 nM (active).

As to `CCn1c(=N)n(CC(=O)c2cccc(OC)c2)c2ccccc21`, the Potency was 3550 nM (active).

For the compound `C(=N\n1cnnc1)/c1cccnc1`, the “activation” value was -2.15%.

With `CS(=O)(=O)N1CCN(c2cccc(Cl)n2)CC1`, the “activation” value is 2.53%.

`Cc1ccc(C(=O)NNC(=O)c2cc3cc4ccccc4nc3s2)cc1`: the “activation” value was 1.16%.

Regarding `O=C(N[C@@H](Cc1c[nH]c2ccccc12)C(=O)O)OCC1c2ccccc2-c2ccccc21`, the “activation” value was -7.22%.

For the compound `CC(NCc1ccccc1OC1CCCC1)c1ccccc1` (stereo unspecified), the “activation” value was -1.56%.

With `Cc1ccc(-n2c(SCC(=O)N3CCC(C(=O)O)CC3)nc3ccccc3c2=O)cc1C`, the Potency was 3550 nM (active).

With `CC(=O)Nc1ccc(-c2csc(NC=C3C(=O)OC(C)(C)OC3=O)n2)cc1`, the “activation” value was 14.1%.

Take `O=C(CSc1nnc(Nc2ccccc2)s1)Nc1cccnc1Cl`: the “activation” value was -1.39%.

On to `C/C(=N\NC(=O)c1cccnc1)c1ccc(-c2ccccc2)cc1`, for which the “activation” value was 2.31%.

Turning to `COc1ccc(NC(=O)Cn2cc(C(=O)c3ccncc3)c(=O)c3cc(C)ccc32)cc1Cl`, the “activation” value was -0.38%.

In the case of `COc1ccc2[nH]cc(CCN3C(=O)c4ccc(C(=O)O)cc4C3=O)c2c1`, the Potency is 3550 nM (active).

`CCn1c(SCC(=O)Nc2ccc3c(c2)OCCO3)nnc1-c1ccncc1`: the “activation” value was -7.41%.

With `O=C(/C=C\c1ccc2c(c1)OCO2)NC1(C(=O)Nc2ccc3c(c2)OCCO3)CCCCC1`, the “activation” value was 0.617%.

For the compound `CCOC(=O)N1CCC(NC(=O)c2cnn3ccccc23)CC1`, the “activation” value was -0.0909%.

For the compound `Cc1c2cnn(CC(=O)NCCCN3CC(C)CC(C)C3)c(=O)c2c(C)n1Cc1ccc(Cl)cc1` (stereo unspecified), the “activation” value was -0.386%.

Regarding `Cc1ccc(-n2c(C)cc(C(=O)CSc3nnc4ccccn34)c2C)cc1`, the Potency was 891 nM (active).

On to `c1ccc2sc(NN=C3CCCC3)nc2c1`, for which the Potency is 1410 nM (active).

Take `COc1ccc(/C(O)=C2/C(=O)C(=O)N(c3nc(C)c(C)s3)C2c2ccco2)cc1` (stereo unspecified): the “activation” value was 2.32%.

In the case of `COCCNc1nnc(SCC(=O)NNC(=O)c2ccco2)s1`, the “activation” value was -0.171%.

As for `C=CCN(CC=C)C(=O)CN1C(=O)c2ccccc2C1=O`, the “activation” value is -3.84%.

Consider `CCOc1ccccc1NC(=O)Cc1cccs1`, for which the “activation” value was -7.01%.

As for `COc1cccc(C(=O)Nc2ccc(N3CCCC3)cc2)c1`, the Potency was 891 nM (active).

With `COc1ccc2c(c1OC)C(=O)N(c1ncn[nH]1)C2`, the “activation” value is 2.43%.

As for `Cc1ccc(-n2c(C)cc(C(=O)CN3C(=O)C(=O)N(C4CCCC4)C3=O)c2C)cc1`, the “activation” value is 1.5%.

Regarding `CC1CCCCC12NC(=O)N(CC(=O)OCC(=O)NCc1ccc(F)cc1)C2=O` (stereo unspecified), the “activation” value was -3.63%.

In the case of `COc1ccc(C)cc1NC(=O)CCCN1C(=O)NC(C)(C)C1=O`, the “activation” value was -6.41%.

For `O=C(COC(=O)CNC(=O)c1ccccc1F)NCC(F)(F)F`, the “activation” value is -10.8%.

Turning to `CSc1ccc(Cl)c(C(=O)OCC(=O)N2CCNC2=O)c1`, the “activation” value was -0.987%.

For the compound `Cc1ccc(NC(=O)c2cc3ccccc3o2)cc1`, the Potency is 3160 nM (active).

As to `O=C(CCNS(=O)(=O)c1ccccc1C(F)(F)F)Nc1ccncc1`, the “activation” value is -2.75%.

For the compound `CCOc1ccc(C(=O)CCC(=O)Nc2ccncc2)cc1`, the “activation” value is -3.49%.

On to `O=C(CCNC(=O)c1ccc(Br)cc1)NCC(c1ccco1)N1CCCCC1` (stereo unspecified), for which the “activation” value was -0.553%.

With `CN(C)S(=O)(=O)c1ccc2oc(SCC(=O)Nc3ccccc3F)nc2c1`, the Potency is 3160 nM (active).

Regarding `Cc1cccc(NC(=O)CSCC(=O)Nc2nnc(C3CC3)s2)c1`, the “activation” value was -1.19%.

`O=C(Nc1nnc(-c2ccccc2F)s1)c1ccccc1F`: the Potency is 1580 nM (active).

As for `COc1ccccc1C(CNC(=O)c1cccc(S(=O)(=O)Nc2ccc(F)cc2)c1)N(C)C` (stereo unspecified), the “activation” value was -2.49%.

Turning to `C/C(=N\NC(=O)c1nc(C)cc(C)n1)c1ccccc1`, the Potency is 1580 nM (active).

For the compound `NC(=O)C1CCN(C(=O)c2ccc(F)c(S(=O)(=O)N3CCOCC3)c2)CC1`, the “activation” value was -5.94%.

`Cc1ccccc1OCC(=O)Nc1ccc(S(=O)(=O)N2CCOCC2)cc1`: the “activation” value is -4.62%.

`COc1cccc(-n2c(SCC(=O)NC3CCS(=O)(=O)C3)nc3ccccc3c2=O)c1` (stereo unspecified): the “activation” value is -2.85%.

For `Cc1noc(C)c1S(=O)(=O)Nc1ccc(C(=O)N2CCN(c3ccc(F)cc3)CC2)cc1`, the “activation” value is 1.83%.

`CC(C)Sc1ncnc2c1cnn2-c1ccccc1`: the Potency was 3550 nM (active).
